The whole screen tested about 91,000 compounds, of which about 130 (0.14%) were called active. Inconclusive results (about 3%) are left out. The sample as a whole holds a higher share of actives than the screen did. A number with no mark means an inactive call. The call rests on the fitted dose curve; in most records, active means well fitted inhibition curve with a large enough effect; inconclusive means small, poorly fitted or top-dose-only effect; inactive means flat fitted curve, though single readings scatter.
Test system: Uracil-DNA glycosylase
Test: Primary qHTS assay for inhibitors of Activation Induced Cytidine Deaminase (AID): UDG Counterscreen signal; further: nearly all actives have a fitted effect of over 65% in size
Settings: FRET deamination/UDG coupled assay, UDG read, 4 h; series mostly up to 115 µM; activity change, negative = inhibition: at the top concentration
Excerpt: Assay Provider (PI) Patricia Gearhart Ph.D.
National Institute on Aging
National Institute of Health (NIH), Bethesda, MD
Assay Provider (PI) Rahul Kohli Ph.D.
Perelman School of Medicine
University of Pennsylvania, Philadelphia, PA
Activation-Induced Deaminase (AID) is a cytosine deaminase which converts cytosine into uracil within stretches of ssDNA. The presence of uracil in DNA initiates a cascade of mutagenic DNA repair to introduce point mutations and DNA double strand breaks. Specific targeting of AID to the immunoglobulin heavy chain loci (Igh) promotes mutagenesis in the antibody variable region for somatic hypermutation (SHM) or switch regions leading to class switch recombination (CSR). However, AID also plays a role in accumulating unnecessary mutations across the genome. Mis-targeting of AID results in the initiation of tumor development and leads to greater drug resistance among cancer cells when continually expressed. To identify an AID inhibitor, a small molecule library will be screened in collaboration with NCATS core facility at NIH. To confirm biological function, inhibitors will be examined in an in vitro murine B-cell activation assay and subsequent secondary validation screens. Top molecules will be further screened to identify inhibitory efficacy against a wild type primary splenocytes assay. Using these approaches, we hope to identify a small molecule with great efficacy and low toxicity for use as a molecular probe to further characterize AID's intricacies, or even as a therapeutic.
A FRET based analysis of cytosine deamination, was developed to identify potential inhibitors of AID catalytic activity. This screen has two signal output, Read 1 evaluates the AID inhibition response. The second readout (Read 2) evaluates UDG response and is uses as a counterscreen to exclude false positive inhibitors. Inhibition in AID and inactivity in the UDG signal is the desired outcome for this assay.
SEQUENCE No. (e.g., 1, 2, 3, etc.); […] (e.g., Cells, Incubation, Reagent, etc.); VALUE; DESCRIPTION
1a; Reagent; 3 uL; [4/3x] 1 uM AID/2.67 U/mL UDG
1b; Reagent; 3 uL; 2 U/mL UDG
1c; Reagent; 3 uL; 1 uM AID
2a; Compound; 46 nL; Follow-up plates (0.64 uM - 10 mM)
2b; Control; 46 nL; ATA ([…] - 10 mM)
3; Time; 10 min; incubation at room temperature
5; Time; 4 hr; incubation at room temperature
6; Reagent; 4 uL; [2x] 250 mM NaOH
7; Time; 15 sec; centrifuge at 1000 rpm
8; Time; 30 min; incubation at room temperature
9a; Detection; fluorescence (Read 1: AID); EnVision (PerkinElmer) plate reader, 540 excitation and 590 emission filters
9b; Detection; fluorescence (Read 2: UDG); EnVision (PerkinElmer) plate reader, 560 excitation and 665 emission filters
NOTES (numbers refer to sequence above)
1a; Reagents were dispensed in a medium-binding black solid-bottom Greiner plates (789176F) using a BioRptr liquid dispenser. Dispense 3 uL of [4/3x] 1 uM AID (provided by Kohli lab) and [4/3x] 2 U/mL UDG (NEB M0280L) into columns 1, 2, 5 to 48.
1b; Dispense 3 uL of [4/3x] 2 U/mL UDG into column 3.
1c; Dispense 3 uL of [4/3x] 1 uM AID into column 4.
2a; Compound (7-points [uM] (0.64; 3.2; 16; 80; 400; 2,000; 10,000; 20,000) double pin-transferred (Dip Factor = 2) using the Kalypsys (Wako USA) pintool equipped with a 1536 pinhead for a final concentration range of 7.32 nM - 114 uM.
2b; 10 mM Aurintricarboxylic Acid (Sigma A1895) (ATA, 8-point, n = 2, 1:2.5 dilution in column 2) double pin-transferred (Dip Factor = 2) using the Kalypsys (Wako USA) pintool equipped with a 1536 pinhead for a [final] range of 186 nM - 114 uM.
3; Room temperature incubation.
4; Dispense 1 uL of substrate mixture from the Kohli lab [4x] […] DJC20 and [4x] 250 nM DJC23 into columns 1 to 48 .
5; Room temperature incubation.
6; Dispense 4 uL of substrate mixture [2x] 250 mM NaOH into columns 1 to 48.
7; Centrifugation step to remove bubbles.
8; Room temperature incubation
9a; Fluorescence signal (column label AID) was read using the EnVision plate reader. […]
On the % scale 0 is the no-effect control and ±100 the full control effect; potency means the concentration at half of the fitted maximal effect.

Structure (SMILES)	activity change, negative = inhibition	Potency
CN(/C=C/[N+](=O)[O-])c1ccccc1	3.38%	–
COc1cccc2cc(/C=C(/C#N)c3nc4ccccc4[nH]3)oc12	2.17%	–
O=C(COc1cc(Cl)c(Cl)cc1Cl)Nc1ccc2oc(-c3ccncc3)nc2c1	-4.4%	–
COc1ccc(NS(=O)(=O)c2cc3c4c(c2)CC(=O)N4CCC3)cc1Cl	–	89.1 µM (active)
CC1CCC(NC(=O)/C=C/c2ccc(C(=O)NC3CC3)cc2)CC1 (stereo unspecified)	-3.82%	–
N#C/C(=C/c1ccccc1OC(F)F)c1nc2cc(C(F)(F)F)ccc2s1	-13.5%	–
CC1(C)Cc2c(sc(NC(=O)C(N)=O)c2C#N)CO1	5.12%	–
CCc1ccc(Sc2cc(C(=O)NC3CCCC3)c3ccccc3n2)cc1	2.07%	–
O=C(O)c1cccnc1SC(F)(F)F	5.69%	–
Cc1cccc(NS(=O)(=O)c2ccc(C)c(C(=O)NCC(c3ccccc3)N(C)C)c2)c1 (stereo unspecified)	3.49%	–
COC(=O)Cn1cnc2c(sc3nc(C4CCCCC4)c4c(c32)CCC4)c1=O	2.71%	–
Cc1[nH]c2ccccc2c1C(=O)C(C)Sc1nnnn1C1CCCC1 (stereo unspecified)	-0.262%	–
CCCN1C=NS(=O)(=O)c2cc(C(=O)NC(C)(C)C)ccc21	9.86%	–
CC(C)COC(=O)c1nn(Cc2ccccc2)c(=O)c2ccccc12	4.07%	–
CCCCCCCCOC(=O)/C(C#N)=C/c1ccc(-c2cccc(C(F)(F)F)c2)o1	-7.64%	–
CCCc1c(C(=O)OCC)nnc2c(-c3ccc(Cl)cc3)c(C)nn12	2.06%	–
N#Cc1cccc(C(=O)OCc2cccnc2)c1	4.57%	–
O=C(Nc1cccc(S(=O)(=O)N2CCCC2)c1)c1n[nH]c2ccccc12	-0.902%	–
C=CCn1c(SC(C)C(=O)OC)nc2c1c(=O)[nH]c(=O)n2C (stereo unspecified)	-1.33%	–
COC(=O)CNC(=O)/C(C)=C/c1ccccc1	–	inactive
CCCCNc1nc2c(c(=O)[nH]c(=O)n2C)n1CC(O)COC(C)C (stereo unspecified)	-7.26%	–
O=C(c1ccn(COc2ccccc2)n1)N1CCN(Cc2ccc(Cl)cc2)CC1	-10.4%	–

Structure (SMILES)	activity change, negative = inhibition	Potency
CCCCn1c(=O)[nH]c(=O)c2c1nc(COC(=O)c1cc(C)ccc1C)n2CCC	-5.99%	–
Cc1ccc(C(CNC(=O)c2cc(-c3ccccc3)on2)N2CCC(C)CC2)o1 (stereo unspecified)	-1.82%	–
COc1ccc2c(CCNC(=O)CCNc3nc(Cl)nc4nc[nH]c34)c[nH]c2c1	0%	–
COc1ccc(NS(=O)(=O)c2ccc(N3C(=O)C(C)CS3(=O)=O)cc2)cc1Cl (stereo unspecified)	-1.04%	–
COc1ccc(CCN2CNc3c(c(=O)[nH]c(=O)n3-c3ccccc3Cl)C2)cc1OC	0.816%	–
COc1cc(C(=O)Nc2ncccc2C)cc(Cl)c1OC(C)C	8.76%	–
COc1ccccc1NC(=O)CSc1nc2c(=O)[nH]cnc2n1-c1ccccc1	-13.3%	–
Fc1ccc(NCC23CC4CC(CC(C4)C2)C3)cc1	-2.91%	–
O=C(CCC1CCCC1)N1CCN(CC2CC=CCC2)CC1 (stereo unspecified)	-5.57%	–
COc1ccc(Cl)cc1COc1ccccc1C#N	-8.12%	–
OC(Cc1c[nH]c2ccccc12)(c1ccccc1)c1ccccc1	-6.36%	–
Cc1ccccc1C(=O)c1cc2ccccc2o1	-4.15%	–
CC(OC(=O)c1cc(=O)c2ccccc2o1)C(=O)Nc1cc(C(F)(F)F)ccc1Cl (stereo unspecified)	3.41%	–
CCNc1nc(-c2cccs2)nc2ccccc12	7.12%	–
CN(C)C1(c2nnnn2-c2cccc(C(F)(F)F)c2)CCCC1	-4.85%	–
Cc1ccc2cccc(NC(=O)c3ccccc3C)c2n1	-2.94%	–
Cn1c(=O)c2c(ncn2CC(=O)OCc2ccccc2F)n(C)c1=O	-7.56%	–
O=C1C(O)=C(c2ccccc2)C(c2ccccc2)N1Cc1ccccn1 (stereo unspecified)	-8.73%	–
CC(C)CCNC(=O)COC(=O)c1cc(-c2ccco2)nc2ccccc12	-2.97%	–
CC(C)(C)C(=O)Nc1ccc(-c2csc(N)n2)cc1	-10.9%	–
CCOc1cc(C#N)ccc1OC(C)C(=O)c1ccc(OC)cc1 (stereo unspecified)	-1.24%	–
Cc1ccc2c(COC(=O)C3CCCO3)cc(=O)oc2c1C (stereo unspecified)	0.708%	–

Structure (SMILES)	activity change, negative = inhibition	Potency
CN(Cc1ccc2c(c1)OCCO2)CC(O)COc1ccccc1C(C)(C)C (stereo unspecified)	-12.4%	–
Oc1ccc(Cl)cc1C=NCc1ccc(F)cc1Cl	5.13%	–
CCCCc1cnc2c(c1SCC(=O)NCC1CCCO1)c(=O)n(C)c(=O)n2C (stereo unspecified)	-5.8%	–
CN(Cc1ccsc1)C(=O)CCc1cccs1	10.7%	–
NCCOc1cccc(C(F)(F)F)c1	2.57%	–
Cc1ccccc1NC(=O)/C(C#N)=C/c1ccc(OC(=O)c2ccccc2)cc1	-6.05%	–
Cc1ccc(-c2nnc(SCC(=O)Nc3cc(C)on3)n2C2CC2)cc1	-0.087%	–
CS(=O)(=O)Cc1cccc(C(=O)NCc2ccccc2F)c1	-6.76%	–
CCc1c(C)sc(NC(=O)c2cccc3ccccc23)c1C#N	-6.9%	–
CCc1nnc(SCC(=O)Nc2ccc(Cl)c(Cl)c2)n1-n1cccc1	3.88%	–
CN(/C=C/C(=O)C(F)(F)F)C1(c2ccccc2Cl)CCCCC1=O (stereo unspecified)	-0.265%	–
Cc1cccc(C(=O)Nc2ccc3nsnc3c2)c1	-2.27%	–
N#Cc1ccc(CCC(=O)NCc2ccc(F)cc2)cc1	-6.18%	–
NCc1ccc(CN2CCCCCCC2)cc1	2.92%	–
O=C(Nc1cc(C(F)(F)F)ccc1Cl)c1c(F)cccc1F	-10.2%	–
CCC(NC(=O)C1CC1)c1ccccc1 (stereo unspecified)	4%	–
CCc1ccc(N(CC)C(=O)CCn2cnc3onc(-c4ccc(F)cc4)c3c2=O)cc1	–	89.1 µM (active)
Cc1ccc(C(=O)N2CCCc3cc(C(=O)NCCC(C)C)ccc32)cc1	1.89%	–
CC(=O)c1c(C)[nH]c(C(=O)OCC(=O)Nc2ccc(Br)c(C)c2)c1C	6.68%	–
CCCCc1c/c(=N\O)oc2cc3occ(C)c3cc12	-7.72%	–
CCC(Sc1nc2nccnc2c(=O)n1Cc1ccc(OC)cc1)C(=O)NCc1ccc(C)cc1 (stereo unspecified)	6.72%	–
COc1ccc(C(=O)COC(=O)C(C)Oc2ccc(F)cc2)cc1OC (stereo unspecified)	-15.6%	–

Structure (SMILES)	activity change, negative = inhibition	Potency
Cc1csc(CNC(=O)c2cnccn2)n1	-1.93%	–
C/C(=N\NC(=O)C1CC1c1ccccc1)c1ccc(C)c(C)c1 (stereo unspecified)	4.65%	–
Cc1ccc(-c2cnc3ccccc3n2)c(C)c1	-11.7%	–
COC(=O)c1c(C)[nH]c(C(=O)CSc2nncs2)c1C	2.52%	–
CC(C)=CC(=O)Nc1ccccc1SC1CCCC1	-4.3%	–
CCCc1cc(=O)oc2c(C)c(OCC(=O)NCc3ccccn3)ccc12	2.15%	–
Cc1nc2ccc(C(=O)NCC(=O)NCC(F)(F)F)cc2nc1C	-2.66%	–
CCN(CC)S(=O)(=O)c1ccc([N+](=O)[O-])cc1	-6.65%	–
O=C(NC1C2CC3CC(C2)CC1C3)c1cccc(Br)c1 (stereo unspecified)	2.83%	–
CCN(C(=O)COc1ncnc2c(Cl)cc(Cl)cc12)c1ccccc1	-0.784%	–
O=C(O)C(Sc1ccc2ccccc2n1)c1ccccc1 (stereo unspecified)	6.61%	–
CCCCC(CC)CNc1ncnc2sccc12 (stereo unspecified)	-2.93%	–
COc1cc(SC)ccc1C(=O)Oc1cccc(F)c1	-2.38%	–
O=[N+]([O-])c1cc(S(=O)(=O)Nc2ccccc2NS(=O)(=O)c2cccs2)ccc1Cl	-0.862%	–
COc1ccc2c(c1)c(N1CCCC1=O)c(C(=O)Nc1ccc(OC)c(Cl)c1)n2C	2%	–
COc1ccccc1C(=O)Nc1ccc(O)c(-c2nc3ccccc3o2)c1	0%	–
O=C(CSc1nc2ccccc2nc1Cc1ccccc1)N1CCCCC1	-22.1%	–
O=C(NC1CCCC1)C1CC=CCC1c1nc2ccccc2s1 (stereo unspecified)	-7.21%	–
Cc1cn2c(=O)cc(COC(=O)COc3ccccc3)nc2s1	3.76%	–
CCN(Cc1cccs1)C(=O)CC1CC2CCC1C2 (stereo unspecified)	8.6%	–

— PubChem BioAssay AID1347430 (National Center for Advancing Translational Sciences (NCATS), 2020)
